Bioassay records as filed in PubChem BioAssay.
Pyk2 oligo antag: Pyk2 (human) oligomerization antagonism; 99,000 tested, 0.83% active; z-score (the deposit names both 25 µM and 10 µM); Q293 cells, Pyk2 FERM NanoBiT luminescence; hits give low values; Q14289; AID 1347419;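 active means Z-score of -3 or lower, scaled per plate to the spread of control and sample wells; inactive means z-score above -3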;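 further: negative z-score means lost luminescence so less FERM oligomerization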
CYP2C19 activ: increases human CYP2C19 enzyme activity; P33261; recombinant CYP2C19, luciferin-H EGE luminescence; hits give high values; 0 = fully inhibited enzyme, 1 = untreated enzyme; activation factor at 5 µM; 96,000 tested, under 10 active; AID 1025;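 active means activation factor of at least 2 at 5 µM in the primary screen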
CYP2C9 activ: CYP2C9 (human) activation | recombinant CYP2C9, luciferin-H conversion, luminescence; hits give high values; factor 1 = untreated enzyme, 0 = blocked | P11712 | 96,000 tested, 1.4% active | activation factor at 5 µM;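 active means activation factor of 2 or more for CYP2C9 at a 5 µM dose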
Target sequence (P11712 whole entry, looked up): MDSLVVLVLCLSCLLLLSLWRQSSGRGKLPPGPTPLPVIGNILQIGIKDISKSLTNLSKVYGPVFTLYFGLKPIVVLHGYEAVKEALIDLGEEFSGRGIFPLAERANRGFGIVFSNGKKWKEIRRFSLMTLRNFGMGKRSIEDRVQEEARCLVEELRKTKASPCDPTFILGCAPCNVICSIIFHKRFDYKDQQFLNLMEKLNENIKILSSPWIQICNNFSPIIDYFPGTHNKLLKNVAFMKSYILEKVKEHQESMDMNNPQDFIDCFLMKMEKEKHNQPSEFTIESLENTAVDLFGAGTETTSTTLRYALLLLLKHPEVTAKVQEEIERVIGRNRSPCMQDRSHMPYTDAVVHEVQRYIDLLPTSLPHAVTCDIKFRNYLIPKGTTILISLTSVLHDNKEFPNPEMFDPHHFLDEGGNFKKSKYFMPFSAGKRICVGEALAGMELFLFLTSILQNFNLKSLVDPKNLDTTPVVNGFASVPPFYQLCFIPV
CYP2C9 inhib: inhibitors of human CYP2C9. 96,000 tested, 20% active. P11712. inhibition, % at 5 µM. CYP2C9 Supersomes, luciferin-H conversion, luminescence. AID 777;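 active means blocking of liver enzyme CYP2C9 beyond about 50% at 5 µM, limit read from the data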
CYP2C19 inhib: human CYP2C19 inhibition; P33261; CYP2C19 Supersomes, luciferin-H EGE luminescence, 30 min; inhibition, % at 5 µM; 96,000 tested, 21% active;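 active means CYP2C19 inhibition above a set limit at 5 µM in the primary screen, cut at about 50% in these data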
Large screens that a line does not name were inactive. An excerpt weighted towards active compounds, which were near 28% of everything screened.

Cc1ccccc1NC(=O)CCC(=O)OCC(=O)c1ccc(-c2ccccc2)cc1	none
CCSc1cc(C)nc2ncnn12	none
COc1cc2c(cc1OC)C(C)N(C(=O)CCN1C(=O)C3C4C=CC(C4)C3C1=O)CC2 (stereo not drawn)	none
CCc1cc(C(=O)OC)c(NC(=O)C2CC(=O)NN2Cc2ccccc2)s1 (stereo not drawn)	none
O=C(Nc1cccc2ccccc12)N1CC=CCC1	none
Cc1ccc(-c2nnc(CSc3nnc(COc4ccccc4)n3-c3ccc(C)cc3)o2)cc1	CYP2C9 inhib 70.7
N#Cc1nc(Cc2ccccc2)oc1NCCCn1ccnc1	CYP2C9 inhib 77, CYP2C19 inhib 92
COc1ccc(CCNS(=O)(=O)c2ccc(OC)cc2)cc1	CYP2C9 inhib 57, CYP2C19 inhib 65
COC(=O)c1[nH]c2ccc(C)cc2c1NC(=O)CN1CCN(c2ccccc2)CC1	CYP2C9 inhib 75, CYP2C19 inhib 90
CCCCCNc1nc2ccccc2nc1NS(=O)(=O)c1cccs1	CYP2C9 inhib 68.3
CC(C(=O)Nc1cccc([N+](=O)[O-])c1)N1CCN(C/C=C/c2ccccc2)CC1 (stereo not drawn)	none (no result: CYP2C19 activ, CYP2C9 activ, CYP2C9 inhib, CYP2C19 inhib)
CCOC(=O)c1ccc(N2C(=O)C3C(C2=O)C(C(=O)c2ccc(Cl)cc2)N2CCCC32)cc1 (stereo not drawn)	none
O=C(CCn1c(=O)[nH]c2ccsc2c1=O)Nc1ccc(F)c(F)c1	CYP2C9 inhib 55.1
Cc1ccc(-c2nn(C)c(=O)c3ccccc23)cc1CNC(=O)/C=C/c1ccccc1	none
CCn1c(NCc2cccs2)nc2ccccc21	CYP2C19 inhib 57.4
COC(=O)c1cc(CNC(=O)c2cccc(Cl)c2)ccc1OC	none (no result: CYP2C19 activ, CYP2C9 activ, CYP2C9 inhib, CYP2C19 inhib)
Cc1c(F)cccc1NC(=O)CCC(=O)O	none
c1ccc(CCNc2ncnc3c2nnn3Cc2ccccc2)cc1	none
CSc1nnc(-c2sc(-c3ccccc3)nc2C)n1C	CYP2C9 inhib 72.3
COc1ccc(S(=O)(=O)Cc2ccc(C(=O)N3CCN(c4ccc(Cl)cc4)CC3)o2)cc1	CYP2C9 inhib 82.4 (no result: Pyk2 oligo antag)
O=C(COc1ccccc1)Nc1ccc(S(=O)(=O)N2CCCC2)cc1	none (no result: Pyk2 oligo antag)
O=C(NC(=O)c1cccc(OC(F)(F)C(F)F)c1)OC1CCS(=O)(=O)C1 (stereo not drawn)	none
Cc1[nH]c2ccccc2c1CCNC(=O)c1ccc2c(c1[N+](=O)[O-])C(=O)c1ccccc1C2=O	CYP2C19 inhib 68
Cc1ccc(S(=O)(=O)CC(C)N2CCN(C3CCCCC3)CC2)cc1 (stereo not drawn)	none (no result: CYP2C19 activ, CYP2C9 activ, CYP2C9 inhib, CYP2C19 inhib)
CCC(=O)NC(c1ccc([N+](=O)[O-])cc1)c1c(O)ccc2ccccc12 (stereo not drawn)	Pyk2 oligo antag -3.1, CYP2C9 inhib 54, CYP2C19 inhib 94
Fc1ccccc1Cn1nnc2c(NCc3ccccn3)ncnc21	CYP2C9 activ 2.8
CCCn1c(SCC(=O)NC(=O)Nc2ccc(C)cc2C)n[nH]c1=O	none
O=C(NC1(C(F)(F)F)NC(=O)N(C2CCCCC2)C1=O)c1cccs1 (stereo not drawn)	none
Cc1cccc(NC(=O)C(c2cccc([N+](=O)[O-])c2)N2CCCCC2)c1 (stereo not drawn)	CYP2C19 inhib 52
Cc1ccc(CSC2=NCCN2C(=O)C2CC2)cc1	CYP2C19 inhib 92
Clc1ccc(CSc2nnc(-c3ccccn3)n2Cc2ccco2)c(Cl)c1	none
Cc1cccc(N2CCN(C(=O)CCn3c(=S)[nH]c4cc5c(cc4c3=O)OCO5)CC2C)c1 (stereo not drawn)	CYP2C9 inhib 53
COc1ccc(-c2c3c(=O)n(C)c(=O)n(C)c3cn2Cc2cccnc2)cc1	none
Cc1cc(C)cc(OCC(=O)N2CCCCCC2)c1	CYP2C19 inhib 53.5
CCn1c(NCc2ccccn2)nc2ccccc21	none (no result: CYP2C19 activ, CYP2C9 activ, CYP2C9 inhib, CYP2C19 inhib)
O=C(NCCc1ccccc1)c1cc(S(=O)(=O)N2CCOCC2)ccc1F	CYP2C9 inhib 54
CCCC(C)C(=O)NCc1ccccc1OC (stereo not drawn)	none
Cc1cc(C)c(NC(=O)c2cc3c(nc4sccn43)s2)c(C)c1	none
COc1ccc(OC)c2[nH]c(=O)c(CCNC(=O)c3ccc(S(=O)(=O)N4CCCC4)cc3)cc12	CYP2C9 inhib 62.0
Cc1nnc(SCc2ccccc2F)n1NCc1cccs1	CYP2C9 inhib 55.4, CYP2C19 inhib 92.9
O=C(OCc1ccccc1)C1CCCN1C(=O)c1cccs1 (stereo not drawn)	CYP2C19 inhib 72
CCOc1ccc(N2CC(C(=O)Nc3ccc(S(=O)(=O)Nc4ncccn4)cc3)CC2=O)cc1 (stereo not drawn)	none
COC(=O)C1=C2SC(C)C(=O)N2C(N)=C(C#N)C1c1ccc(OC)c(OC)c1 (stereo not drawn)	CYP2C9 inhib 56
